Measured values: the supplement of paper PMC13380429

Test system: Vero E6 infected with SARS-CoV-2
Test: inhibition of SARS-CoV-2 cytopathic effect; higher = more antiviral protection, active = above 15
Conditions: 48 h

Measured: inhibition of SARS-CoV-2 cytopathic effect

c1coc(CNc2ncnc3[nH]cnc23)c1 [kinetin]
inactive: 1 nM -0.75% | 8.33 nM 1.25% | 100 nM 1.35% | 833.33 nM 3.24% | 10000 nM 2.8%

COc1ccc2cc3[n+](cc2c1OC)CCc1cc2c(cc1-3)OCO2 [berberine]
inactive: 1 nM -11.8% | 8.33 nM -10.1% | 100 nM -11% | 833.33 nM -3.86% | 10000 nM -3.62%

CC1CS(=O)(=O)CCN1/N=C/c1ccc([N+](=O)[O-])o1 (stereo not given) [nifurtimox]
inactive: 1 nM -0.09% | 8.33 nM 0.8% | 100 nM -1.28% | 833.33 nM 2.01% | 10000 nM 1.23%

CC(=O)O[C@@H]1CC[C@@]2(C)[C@@H](CC[C@]3(C)[C@@H]2C(=O)C=C2[C@@H]4[C@@H](C)[C@H](C)CC[C@]4(C)CC[C@]23C)[C@@]1(C)C(=O)O [acetyl-11-keto-beta-boswellic-acid]
inactive: 1 nM -1.38% | 8.33 nM -3.19% | 100 nM -1.26% | 833.33 nM -0.71% | 10000 nM -0.995%

C/C(=N\NC(=N)N)c1cc(NC(=O)CCCCCCCCC(=O)Nc2cc(/C(C)=N/NC(=N)N)cc(/C(C)=N/NC(=N)N)c2)cc(/C(C)=N/NC(=N)N)c1 [semapimod]
inactive: 1 nM 1.18% | 8.33 nM 2.42% | 100 nM 5.39% | 833.33 nM 7.62% | 10000 nM 7.5%

CSc1ccccc1Nc1nc(N2CCNCC2)nc2c(NCC3CC3)ncnc12
inactive: 1 nM 1.44% | 8.33 nM 1.6% | 100 nM 1.17% | 833.33 nM 0.92% | 10000 nM -33.2%

Oc1cc2c(cc1O)[C@H]1c3ccccc3CN[C@@H]1CC2 (racemic) [dihydrexidine]
inactive: 1 nM -2.37% | 8.33 nM -1.57% | 100 nM 0.62% | 833.33 nM -2.04% | 10000 nM 2.92%

CCOc1ccccc1OC(c1ccccc1)C1CNCCO1 (stereo not given) [reboxetine]
inactive: 1 nM 0.65% | 8.33 nM 1.82% | 100 nM 0.81% | 833.33 nM -0.58% | 10000 nM -1.59%

CO/N=C(\C(=O)N[C@@H]1C(=O)N2C(C(=O)OCOC(=O)C(C)(C)C)=C(C)CS[C@H]12)c1csc(N)n1 [cefetamet-pivoxil]
inactive: 1 nM -1.77% | 8.33 nM -0.88% | 100 nM -2.82% | 833.33 nM -0.78% | 10000 nM -2.04%

S=P(N1CC1)(N1CC1)N1CC1 [thiotepa]
inactive: 1 nM -0.94% | 8.33 nM 1.88% | 100 nM 0.45% | 833.33 nM -0.47% | 10000 nM 2.21%

CN(C(=O)CN(CCO)CC(=O)N(C)C(C)(C)Cc1ccccc1)C(C)(C)Cc1ccccc1 [oxethazaine]
inactive: 1 nM -2.13% | 8.33 nM -0.95% | 100 nM 0.87% | 833.33 nM -0.57% | 10000 nM -13.9%

NCC1CC(=O)N(Cc2ccccc2)C1 (stereo not given) [nebracetam]
inactive: 1 nM 2.53% | 8.33 nM 1.25% | 100 nM 1.38% | 833.33 nM 1.16% | 10000 nM 0.26%

CC(C)(C)S(=O)(=O)N[C@H]1CC[C@H](C(=O)Nc2ccc(C(F)(F)F)cn2)CC1 [velneperit]
inactive: 1 nM 2.37% | 8.33 nM -0.93% | 100 nM -0.23% | 833.33 nM -1.55% | 10000 nM -1.63%

NC(=O)C[C@H](N)C(=O)O [L-asparagine]
inactive: 1 nM -2.05% | 8.33 nM -1.93% | 100 nM -3.65% | 833.33 nM -1.45% | 10000 nM -0.9%

CC(C)C(N)=O [isobutyramide]
inactive: 1 nM 4.35% | 8.33 nM 1.02% | 100 nM 2.22% | 833.33 nM 2.44% | 10000 nM 0.68%

C=CC(=O)N1CCC(Oc2cc3c(Nc4ccc(Cl)c(Cl)c4F)ncnc3cc2OC)CC1 [poziotinib]
inactive: 1 nM -7.08% | 8.33 nM -14.9% | 100 nM -15.1% | 833.33 nM -17.3% | 10000 nM -15.7%

Cc1cc(-c2ccc(/N=N/c3ccc4c(S(=O)(=O)O)cc(S(=O)(=O)O)c(N)c4c3O)c(C)c2)ccc1/N=N/c1ccc2c(S(=O)(=O)O)cc(S(=O)(=O)O)c(N)c2c1O [evans-blue]
inactive: 1 nM -1.16% | 8.33 nM -4.89% | 100 nM 2.16% | 833.33 nM -0.35% | 10000 nM -17.6%

C[n+]1cc2c3c(ccc2c2ccc4cc5c(cc4c21)OCO5)OCO3 [sanguinarium-chloride]
inactive: 1 nM 0.27% | 8.33 nM 0.22% | 100 nM -1.52% | 833.33 nM 2.52% | 10000 nM -25.4%

O=C(CC1NCCCC1O)Cn1cnc2cc(Br)c(Cl)cc2c1=O (stereo not given) [halofuginone]
inactive: 1 nM -3.21% | 8.33 nM -1.77% | 100 nM -2.82% | 833.33 nM 12.3% | 10000 nM -13.9%

CSc1ccc(C(=O)c2[nH]c(=O)[nH]c2C)cc1 [enoximone]
inactive: 1 nM -4.27% | 8.33 nM -5.05% | 100 nM -6.45% | 833.33 nM -4.44% | 10000 nM -2.39%

CCC[C@@H]1CC(=O)N([C@@H](CC)C(N)=O)C1 [Brivaracetam]
inactive: 1 nM -0.93% | 8.33 nM -1.72% | 100 nM -2.91% | 833.33 nM -2.52% | 10000 nM 1.45%

CC1(C)CCC[C@]2(C)[C@H]3CC(=O)O[C@]3(C)CC[C@@H]12 [Sclareolide (Norambreinolide)]
inactive: 1 nM -2.36% | 8.33 nM 3.53% | 100 nM 6.06% | 833.33 nM 2.01% | 10000 nM 1.5%

Cc1ccc(F)cc1C(=O)Nc1ccc(C(=O)N2Cc3cccn3Cc3ccccc32)c(Cl)c1 [lixivaptan]
inactive: 1 nM -2.22% | 8.33 nM 2.67% | 100 nM 2% | 833.33 nM 1.18% | 10000 nM -0.31%

COc1ccc(-n2nc(C(F)(F)F)cc2-c2ccc(Cl)cc2)cc1
inactive: 1 nM 2.57% | 8.33 nM 3.29% | 100 nM 1.98% | 833.33 nM 1.58% | 10000 nM -5.13%

CCCCCn1cc(C(=O)NC23CC4CC(CC(C4)C2)C3)c(=O)c2cc(-c3ccccc3)ccc21
inactive: 1 nM -3.48% | 8.33 nM -3% | 100 nM -0.96% | 833.33 nM -1.94% | 10000 nM -5.93%

COc1cccc2c1C(=O)c1c(O)c3c(c(O)c1C2=O)C[C@@](O)(/C(CO)=N/NC(=O)CCCCCN1C(=O)C=CC1=O)C[C@@H]3O[C@H]1C[C@H](N)[C@H](O)[C@H](C)O1 [aldoxorubicin]
inactive: 1 nM -2.6% | 8.33 nM -0.32% | 100 nM 0.6% | 833.33 nM 4.67% | 10000 nM -1.37%

NS(=O)(=O)Cc1noc2ccccc12 [zonisamide]
inactive: 1 nM -1.19% | 8.33 nM -3.86% | 100 nM -0.76% | 833.33 nM 0.73% | 10000 nM -2.23%

CCCCCCOC(=O)NC(=N)c1ccc(NCc2nc3cc(C(=O)N(CCC(=O)OCC)c4ccccn4)ccc3n2C)cc1 [dabigatran-etexilate]
inactive: 1 nM 1% | 8.33 nM 2.6% | 100 nM 1.5% | 833.33 nM 1.44% | 10000 nM -2.8%

Cn1nc(-c2cccc(F)c2)n(C)c1=S [suritozole]
inactive: 1 nM 3.45% | 8.33 nM 1.68% | 100 nM 1.49% | 833.33 nM 1.52% | 10000 nM 1.85%

NC(Cc1ccc(I)cc1)C(=O)O (stereo in doubt) [4-iodo-L-phenylalanine]
inactive: 1 nM 0.62% | 8.33 nM -0.66% | 100 nM 0.54% | 833.33 nM 0.32% | 10000 nM -0.26%

CCc1cc2c(cc1CC)CC(NC[C@H](O)c1ccc(O)c3[nH]c(=O)ccc13)C2 [indacaterol]
inactive: 1 nM -4.02% | 8.33 nM -0.7% | 100 nM -0.83% | 833.33 nM -1.99% | 10000 nM -2.01%

O=C(/C=C/c1ccc(O)c(O)c1)O[C@@H]1C[C@](O)(C(=O)O)C[C@@H](O)[C@H]1O [chlorogenic-acid]
inactive: 1 nM -0.66% | 8.33 nM 1.67% | 100 nM 1.61% | 833.33 nM -0.18% | 10000 nM -0.05%

CN(C)[C@@H](CCOc1cccc2ccccc12)c1ccccc1 [dapoxetine]
inactive: 1 nM 1.42% | 8.33 nM 3.51% | 100 nM 1.54% | 833.33 nM 0.31% | 10000 nM 1.17%

Oc1ccc(Cl)c2cccnc12 [cloxyquin]
inactive: 1 nM 1.22% | 8.33 nM 0.37% | 100 nM 2.68% | 833.33 nM 3.29% | 10000 nM -0.16%

CCCCC[C@H](O)/C=C/[C@H]1[C@H](O)CC(=O)[C@@H]1CCCCCCC(=O)O [alprostadil]
inactive: 1 nM 1.09% | 8.33 nM 3.65% | 100 nM 0.04% | 833.33 nM -3.27% | 10000 nM 0.55%

CN/C(=N\CCSCc1nc[nH]c1C)NC#N [cimetidine]
inactive: 1 nM 0.42% | 8.33 nM -1.81% | 100 nM -0.46% | 833.33 nM 2.3% | 10000 nM -1.84%

C[C@H](Nc1cc(NS(=O)(=O)N2CCC2)nc(SCc2cccc(F)c2F)n1)[C@@H](O)CO
inactive: 1 nM 3.09% | 8.33 nM 1.5% | 100 nM 0.2% | 833.33 nM 0.91% | 10000 nM 2.14%

C[C@]12CC[C@@H](O)C[C@H]1CC[C@@H]1[C@@H]2CC[C@]2(C)C(=O)CC[C@@H]12 [3-alpha-hydroxy-5-beta-androstan-17-one]
inactive: 1 nM -1.07% | 8.33 nM 1.38% | 100 nM 2.2% | 833.33 nM 3% | 10000 nM 2.64%
